# Screening results deposited in PubChem BioAssay by National Center for Advancing Translational Sciences (NCATS).
# An excerpt weighted towards active compounds, which were near 9.2% of everything screened.
# SMN2 splice enh = increases expression of the SMN2 splice variant | HEK293 SMN2-luciferase splicing reporter, luminescence, 30-36 h | AID 1458 | Potency, µM (highest dose often 46.1 µM), for the others: top-dose activity change, positive = activation, usual class: activators | 210,000 compounds, 2.8% hits; further: % of control where 0% means no effect; nearly all actives have a fitted effect of over 55% in size
#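 HEK293 cells carry an SMN2 […]–luciferase reporter in which exon 7 inclusion puts luciferase in frame. Cells were plated 10-12 h before compound addition, then incubated 30-36 h at 37C. ONE-Glo luminescence was read; sodium butyrate at 4.5 mM final served as control.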
# NPC1 prom act = activators of NPC1 promoter | Huh7 NPC1 promoter luciferase reporter, 24 h | Potency, µM (titrated, usually from 9.22 µM), for the others: at the top dose activation, most hits filed as activators | 320,000 compounds, 2.4% hits | AID 485313; further: % of control where 0% means no effect; nearly all actives have a fitted effect of over 60% in size
#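 Huh7 reporter cells (NPC1 promoter driving luciferase) are dosed with compound for 24 h at 37 °C, 5% CO2; luciferase detection reagent is then added and luminescence measured after 10 min at ambient temperature.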
# Rab9 promoter act = Rab9 promoter activation. Huh7 Rab9 promoter-luciferase reporter, luminescence, 24 h. Potency, µM (top dose mostly 9.22 µM), for the others: top-dose activation, negative = inhibition, actives largely listed as activators. 320,000 compounds, 2.8% hits; further: % of control where 0% means no effect; nearly all actives have a fitted effect of over 60% in size
#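 Using Huh7 cells stably transfected with Rab9 promoter–luciferase, compounds were incubated 24 h at 37 °C, 5% CO2; luciferase luminescence was read 10 min after reagent addition.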
# ELG1 genotoxic = genotoxicity induction in ELG1-luciferase HEK293T cells. HEK293T ELG1-luciferase reporter, luminescence, 16 h. Potency, µM (top dose mostly 46 µM), for inactives: at the top dose activity change, positive = activation, most hits filed as activators. 330,000 compounds, 1.3% hits; further: % of control where 0% means no effect; nearly all actives have a fitted effect of over 60% in size
#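 After overnight (16 hr) compound treatment at 37 °C, ELG1-luciferase HEK293T cells were lysed with ONE-Glo; luminescence quantified 30 min later at room temperature.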
# ELG1 DNA repair = blocks ELG1-dependent DNA repair in HEK293T cells; HEK293T ELG1-luciferase reporter, luminescence, 16 h; DNA damage induced by 5-fluorouridine; Potency, µM (highest dose often 46.1 µM), inactives show top-dose activity change, negative = inhibition, hits mostly inhibitors; 330,000 compounds, 2.3% hits; further: on the % scale 0 is the no-effect control and ±100 the full control effect; nearly all actives have a fitted effect of over 55% in size
#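 HEK293T cells expressing luciferase-tagged ELG1 (2,000/well) received 5-Fluorouridine plus compound or DMSO for 16 hr at 37 °C. Luciferase was read by ONE-Glo luminescence after 30 min at room temperature.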
# FLuc modulator = counter-screen for miR-21 project: firefly luciferase inhibitors or activators | purified FLuc, Km substrates, luminescence inhibition | Potency, µM (titrated, usually from 57.5 µM), for inactives: at the top dose activity change, negative = inhibition, usual class: inhibitors | 360,000 compounds, 6.9% hits;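 further: plate controls were vehicle for no effect and reference inhibitor for full effect; nearly all actives have a fitted effect of over 55% in size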
# Target sequence (P08659 whole entry, looked up): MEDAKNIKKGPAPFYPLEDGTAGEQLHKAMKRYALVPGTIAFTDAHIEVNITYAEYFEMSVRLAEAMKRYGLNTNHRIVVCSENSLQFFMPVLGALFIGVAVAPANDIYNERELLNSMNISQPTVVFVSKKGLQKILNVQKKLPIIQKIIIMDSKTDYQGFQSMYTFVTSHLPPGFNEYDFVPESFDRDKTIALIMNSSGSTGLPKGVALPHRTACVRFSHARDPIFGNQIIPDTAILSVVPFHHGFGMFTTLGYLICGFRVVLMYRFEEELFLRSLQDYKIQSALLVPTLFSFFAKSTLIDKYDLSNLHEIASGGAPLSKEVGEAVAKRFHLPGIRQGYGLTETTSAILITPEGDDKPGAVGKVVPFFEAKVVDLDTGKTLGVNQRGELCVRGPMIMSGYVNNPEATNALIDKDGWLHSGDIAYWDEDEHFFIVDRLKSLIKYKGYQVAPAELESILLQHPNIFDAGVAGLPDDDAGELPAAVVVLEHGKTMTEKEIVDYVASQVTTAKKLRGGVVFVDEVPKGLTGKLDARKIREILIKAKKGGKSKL
#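 Purified P. pyralis luciferase (10nM final) with 10uM D-luciferin and 10uM ATP (Km levels) in 50mM Tris acetate pH 7.5, 10mM Mg acetate, 0.01% Tween-20, 0.05% BSA; qHTS 6-point titration, ~60 µM downward; luminescence read.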
# * marks the source's active call; other numbers are inactive results; ? = inconclusive; . = no result given; [ ] = another dose, or the depositor's remark. The call rests on the fitted dose curve; in most records, active means well fitted curve in the direction sought with a large enough effect; inconclusive means small, poorly fitted or top-dose-only effect, or another doubt; inactive means no such curve, though single readings can be large; an effect the other way counts as inactive or inconclusive. Potency means the concentration at half of the fitted maximal effect.
SMILES,SMN2 splice enh,NPC1 prom act,Rab9 promoter act,ELG1 genotoxic,ELG1 DNA repair,FLuc modulator
Cn1cccc1C(=O)NC(=O)COC(=O)CCNS(=O)(=O)c1ccc(Cl)cc1,.,.,.,1%,17%,.
COc1ccccc1C(=O)Nc1ccc(C(=O)c2ccccc2)cc1,-5%,-5%,?,4%,?,13µM*
COc1ccccc1N1CCN(S(=O)(=O)CCNC(=O)C2CC2)CC1,.,2%,-2%,-1%,13%,12%
CC(C)N(C(=O)[C@H]1C[C@H](CC(=O)NCCC2=CCCCC2)C(=O)N2CCc3c([nH]c4cc(-c5ccco5)ccc34)[C@]12C)C(C)C,.,.,.,-6%,-12%,.
CN(C)c1cccc(NC(=O)c2ccco2)c1,26%,19%,6%,6%,?,-17%
COc1cccc(NC(=O)Nc2ccc3c(c2)OCO3)c1,.,2µM*,1.4µM*,?,?,7.6µM*
CNC(=O)C1CCC(Cn2c(=O)c3sccc3n(CC(=O)NCc3ccccc3)c2=O)CC1 (centres undefined),.,.,.,.,.,4%
COc1ccc(C(=O)NCCc2ccccc2)cc1OC,.,?,4µM*,17%,?,?
Nc1cccc2c1C(=O)N(CCOc1ccc(F)cc1)C2=O,.,1.8µM*,1.6µM*,2.1µM*,?,2.7µM*
CN(C)S(=O)(=O)c1cccc(NC(=O)C2CCN(S(=O)(=O)c3cccs3)CC2)c1,.,.,.,-8%,21µM*,.
CCCCn1c(/N=C/c2ccc3c(c2)OCO3)nc2ccccc21,18%,-3%,2%,-3%,-5%,8.5µM*
CCOc1ccccc1C(=O)N[C@H](C(=O)OCc1csc(CC(=O)Nc2ccc(C)cc2)n1)C(C)C,.,.,.,-9%,23µM*,.
Cc1nc2sccn2c(=O)c1S(=O)(=O)Nc1ccc(N2CCN(S(C)(=O)=O)CC2)cc1,-33%,3%,-1%,-22%,9.2µM*,0%
Cc1ccc2nc(NC(=O)CN3C(=O)NC4(CCCC4)C3=O)sc2c1,.,-6%,-3%,0%,?,9.5µM*
NC(=S)NN=Cc1ccc(-c2ccc(S(=O)(=O)Nc3ncccn3)cc2)o1,.,.,.,2%,3%,.
CS(=O)(=O)c1ccc(C(=O)CN2C(=O)NC3(CCCc4ccccc43)C2=O)cc1 (centres undefined),.,0%,1%,-2%,1%,0%
Cc1ccc(NC(=O)c2snc3ccc(Cl)cc23)cc1C,11µM*,9%,?,18%,?,12µM*
O=C(NC1CC(=O)N(c2ccc(Cl)cc2)C1)C(=O)c1c[nH]c2ccccc12 (centres undefined),.,.,.,.,.,3%
Cc1cccc(CNC(=O)CN2C(=O)CCn3nc(-c4cn(C)c5ccccc45)cc32)c1,.,.,.,.,.,-14%
COc1ccc(C(=O)NC(C)c2cnn(-c3ccccn3)c2C)o1 (centres undefined),.,11%,14%,-3%,-2%,1%
CN(C)c1ccc(C(C#N)c2ccc(Cl)cc2)nn1 (centres undefined),-13%,12%,0%,-1%,-6%,1%
O=C(Nc1ccc(F)cc1)N1CCN(C(=O)c2nsc3ccccc23)CC1,.,.,.,.,.,-8%
Cc1nn(CC2CCCCC2)c(N)c1-c1ccccc1,-13%,29%,?,?,?,17µM*
COC(=O)C1CCN(C(=O)CSc2ccccc2)CC1,7%,0%,0%,2%,12%,-1%
O=C(c1cc(COc2ccc3ncccc3c2)on1)N1CCCCCC1,-45%,-18%,-29%,6%,?,?
SMILES,SMN2 splice enh,NPC1 prom act,Rab9 promoter act,ELG1 genotoxic,ELG1 DNA repair,FLuc modulator
COc1cccc(-c2ccc(SCc3ccccn3)nn2)c1,11µM*,3.5µM*,2.8µM*,?,?,11µM*
COC(=O)c1ccc(NC(=O)Nc2ccc(F)c(Cl)c2)cc1,-16%,14%,29%,8%,?,27µM*
O=C(OCC(F)(F)F)c1cccc(COc2ccc3ccccc3c2)c1,0.45µM*,1µM*,?,?,?,3.4µM*
CNc1nc(-c2ccc3c(c2)CCN3C(=O)c2ccc(F)cc2)cs1,2%,25%,?,3%,-15%,12µM*
N/C(CS(=O)(=O)c1ccccc1)=N\OC(=O)c1ccc(F)cc1,.,-1%,6%,?,?,6%
COc1ccc(CN2CCc3nc(N4CCN(c5ccc(F)cc5)CC4)ncc3C2)c(OC)c1OC,.,.,.,.,.,-3%
c1nc(Nc2ccc(N3CCOCC3)cc2)c2ccsc2n1,.,3.2µM*,?,16%,?,17µM*
COc1ccccc1N1CCN(/N=C/c2ccc(Cl)c([N+](=O)[O-])c2)CC1,.,28%,24%,?,?,15µM*
Cc1cccc(NC(=O)CC2C(=O)NCCN2C(=O)Nc2ccc(Cl)cc2)c1 (centres undefined),.,-5%,-4%,-1%,?,17%
O=C1N/C(=C/c2ccc(N3CCOCC3)o2)C(=O)N1c1cccc(Cl)c1,-2%,14%,?,10%,?,21µM*
Cc1nc2nc(CSc3ccc(Cl)cc3)cc(=O)n2[nH]1,16%,0%,-3%,-1%,15%,?
COc1ccc(/C=C/c2noc(-c3ccccc3O)n2)cc1,27%,?,27%,?,?,3.8µM*
CCCN1C(=O)S/C(=C/c2ccc(N3CCOCC3)o2)C1=O,.,25%,?,?,?,?
Cn1c(SCC(=O)N2CCN(c3ccccc3)CC2)nnc1-c1c[nH]c2ccccc12,-56%,0%,-5%,-17%,10µM*,-3%
CN[C@H]1[C@@H](O)[C@@H](NC)[C@@H]2O[C@@]3(O)C(=O)C[C@@H](C)O[C@H]3O[C@H]2[C@H]1O,-1%[20.6 µM],.,.,.,.,.
Cc1cc(N/N=C/c2ccccc2[N+](=O)[O-])nc(-n2nc(C)cc2C)n1,.,0%,-2%,0%,13µM*,?
Cc1ccsc1C(=O)N1CCN(C(=O)c2ccco2)CC1,.,-4%,-3%,0%,8%,4%
CCC(CC)c1nnc(NC(=O)c2cccc(S(=O)(=O)N3CCOCC3)c2)s1,.,.,.,1%,?,.
CC(=O)c1ccc(S(=O)(=O)Nc2cccc(-c3ccc(N4CCCCC4)nn3)c2)cc1,.,.,.,.,.,1.5µM*
NNC(=O)c1oc2nc(-c3ccc(Cl)cc3)cc(-c3ccccc3)c2c1N,.,-10%,1%,-8%,16µM*,0%
